Data as given in PubChem BioAssay (NCATS).
Results filed as inconclusive are left out. For some of these results: Measured potencies and affinities stand elsewhere. Calls of active or inactive are those of the source. Unless noted, no rule for the calls is given here. Residues, ends and D or L forms follow the SMILES beside them.

Experiments:
[1] = Ebola virus entry assay, blue channel fluorescence
[2] = Ebola virus entry assay, ratio channel
[3] = Ebola virus entry assay, green channel fluorescence
[4] = Ebola virus entry assay, reporter ratio channel; AC50: Channel type: primary unless noted; outcome: Channel type: primary unless noted
[5] = Ebola virus entry assay, blue channel (ratio component)
[6] = qHTS assay for measurement of the activity of small molecule inhibitors on Zika virus induced Caspase-3 activity in human iPSC derived neural progenitor cells (hNPCs) (AID 1224857; active = well fitted inhibition curve with a large enough effect; also: nearly all actives have a fitted effect of over 65% in size); conditions: hNPCs ZIKV-induced caspase-3/7, Caspase-Glo luminescence, 6 h; series mostly up to 45.7 µM
Outline: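 Pretreat hNPCs with compound 1 h; infect ZIKV 2 FFU/cell; 6 h 37 C, 5% CO2; Caspase-Glo 3/7, 30 min RT; luminescence; normalize to no-virus and virus-only wells.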

[7] = qHTS assay for measurement of the activity of small molecule inhibitors on Zika virus induced Caspase-3 activity in human astrocytoma cells (AID 1224859; active = well fitted inhibition curve with a large enough effect); conditions: SNB-19 ZIKV-induced caspase-3/7, luminescence, 6 h; series mostly up to 45.7 µM
Outline: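 Human SNB-19 astrocytoma cells in RPMI 1640 with 10% FBS receive compound one hour ahead of Zika virus at 2 FFU/cell. After 6 h infection, caspase-3/7 activity is detected by Caspase-Glo luminescence.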

Measured: outcome

O=C(O)CCCC[C@@H]1SC[C@@H]2NC(=O)N[C@@H]21
not listed: [6] | [7]
inactive: all other assays above

CCC[C@@H]1C[C@@H](C(=O)N[C@@H]([C@H]2O[C@H](SC)[C@H](O)[C@@H](O)[C@H]2O)[C@@H](C)O)N(C)C1
not listed: [6] | [7]
inactive: all other assays above

O=C(O)c1ccc[n+]([O-])c1
not listed: [6] | [7]
inactive: all other assays above

CN[C@@H]1[C@H](O)[C@H](NC)[C@H]2O[C@@]3(O)C(=O)C[C@@H](C)O[C@H]3O[C@@H]2[C@H]1O
not listed: [6] | [7]
inactive: all other assays above

COc1cccc(C(=O)CCN[C@@H](C)[C@H](O)c2ccccc2)c1
inactive: all assays above

N=C(N=C(N)N)N1CCOCC1
not listed: [6] | [7]
inactive: all other assays above

CCOCCn1c(C2CCN(CCc3ccc(C(C)(C)C(=O)O)cc3)CC2)nc2ccccc21
not listed: [6] | [7]
inactive: all other assays above

CC(=O)OC[C@H]1O[C@@H](n2ncc(=O)[nH]c2=O)[C@H](OC(C)=O)[C@@H]1OC(C)=O
not listed: [6] | [7]
inactive: all other assays above

CC(=O)OCC(=O)[C@@]1(O)CC[C@H]2[C@@H]3CCC4=CC(=O)CC[C@]4(C)[C@H]3C(=O)C[C@@]21C
not listed: [6] | [7]
inactive: all other assays above

C[C@@H](N)[C@@H](O)c1ccccc1
inactive: all assays above

CN1CCN(C(=O)C2CCCCC2)CC1
not listed: [6] | [7]
inactive: all other assays above

Cc1cnc(NC(=O)C2=C(O)c3ccccc3S(=O)(=O)N2C)s1
not listed: [6] | [7]
inactive: all other assays above

CCC(CC)(CNC(=O)CCCO)c1cccc(OC)c1
inactive: all assays above

CCC(C(=O)OCCN(CC)CC)c1ccccc1 (centres undefined)
not listed: [6] | [7]
inactive: all other assays above

Nc1ccc(S(=O)(=O)Nc2ccnn2-c2ccccc2)cc1
not listed: [6] | [7]
inactive: all other assays above

Cc1nnc(NS(=O)(=O)c2ccc(N)cc2)s1
not listed: [6] | [7]
inactive: all other assays above

O=C(O)c1cccnc1
not listed: [6] | [7]
inactive: all other assays above

CC(Cc1ccccc1)NCCn1cnc2c1c(=O)n(C)c(=O)n2C (centres undefined)
inactive: all assays above

COCC(=O)Nc1c(I)c(C(=O)NCC(O)CO)c(I)c(C(=O)N(C)CC(O)CO)c1I (centres undefined)
not listed: [6] | [7]
inactive: all other assays above

NC(=O)c1cc([N+](=O)[O-])cc([N+](=O)[O-])c1
inactive: all assays above

CCOc1ccc(NS(=O)(=O)c2ccc(N)cc2)nn1
not listed: [6] | [7]
inactive: all other assays above

CC[N+](C)(CC)CCOC(=O)C1c2ccccc2Oc2ccccc21
not listed: [6] | [7]
inactive: all other assays above

C/C=C/C=N/NC(=O)c1ccncc1
not listed: [6] | [7]
inactive: all other assays above

CCCN(CCC)C(=O)Cc1c(-c2ccc(Cl)cc2)nc2ccc(Cl)cn12
inactive: all assays above

C[C@H](NC(CCc1ccccc1)C(=O)O)C(=O)N1CCC[C@H]1C(=O)O (some centres undefined)
not listed: [6] | [7]
inactive: all other assays above

CNCC(=O)c1ccc(O)c(O)c1
inactive: all assays above

c1ccc2c(c1)sc1ccccc12
inactive: all assays above

COc1ccc2cc([C@H](C)C(=O)O)ccc2c1
not listed: [6] | [7]
inactive: all other assays above

C/C(=N\O)c1ccc(OCC(=O)N2CCCCC2)cc1
not listed: [6] | [7]
inactive: all other assays above

O=C(O)CN(CCN(CC(=O)O)CC(=O)O)CCN(CC(=O)O)CC(=O)O
not listed: [6] | [7]
inactive: all other assays above

O=C(O)Cc1cccc2ccccc12
not listed: [6] | [7]
inactive: all other assays above

CC(C)OP(=O)(CP(=O)(OC(C)C)OC(C)C)OC(C)C
not listed: [6] | [7]
inactive: all other assays above

CC(=O)N/N=C/c1ccc([N+](=O)[O-])o1
not listed: [6] | [7]
inactive: all other assays above

COC(=O)[C@H](Cc1ccccc1)NC(=O)[C@@H](N)CC(=O)O (H-Asp-Phe-OMe)
not listed: [6] | [7]
inactive: all other assays above

CC(C)NC(C)C
inactive: all assays above

Cc1cc2c(cc1S(N)(=O)=O)S(=O)(=O)CCC2
not listed: [6] | [7]
inactive: all other assays above

O=C(O)Cc1cn(-c2ccccc2)nc1-c1ccc(Cl)cc1
not listed: [6] | [7]
inactive: all other assays above

CCN(CC)CC(=O)Oc1ccc(NC(C)=O)cc1
not listed: [6] | [7]
inactive: all other assays above

COc1cc(CC(C)N)cc(OC)c1OC (centres undefined)
inactive: all assays above

O=C(Nc1cccc2c(=O)cc(-c3nn[nH]n3)oc12)c1ccc(OCCCCc2ccccc2)cc1
not listed: [6] | [7]
inactive: all other assays above

Nc1ncnc2c1ncn2[C@@H]1O[C@H](CO)[C@@H](O)[C@H]1O
not listed: [6] | [7]
inactive: all other assays above

COC(=O)c1cc(Cl)ccc1OC
not listed: [6] | [7]
inactive: all other assays above

NC1=NC(=O)C(c2ccccc2)O1 (centres undefined)
not listed: [2]
inactive: all other assays above

COc1ccccc1OCC1CNC(=O)O1 (centres undefined)
inactive: [1] | [3] | [4] | [5]

CC(CSC(=O)c1ccccc1)C(=O)N1C[C@@H](Sc2ccccc2)C[C@H]1C(=O)O (some centres undefined)
inactive: [1] | [3] | [4] | [5]

NC(=O)c1ccccc1O
inactive: [1] | [3] | [4] | [5]

CC(C)(C)NCC(O)c1ccccc1Cl (centres undefined)
not listed: [2]
inactive: all other assays above

Cc1cnc(NS(=O)(=O)c2ccc(N)cc2)nc1
inactive: [1] | [3] | [4] | [5]

CN(C)CCc1c[nH]c2cccc(OP(=O)(O)O)c12
not listed: [2]
inactive: all other assays above

OCc1ccc(Cl)cc1Cl
inactive: [1] | [3] | [4] | [5]

Nc1ncnc2nc[nH]c12
inactive: [1] | [3] | [4] | [5]

Nc1ccccc1C(=O)O
not listed: [2]
inactive: all other assays above

CCCCCCCCCCCCCCCCCC(=O)O
inactive: [1] | [3] | [4] | [5]

C#CC(O)(C=CCl)CC (centres undefined)
not listed: [2]
inactive: all other assays above

CCOC(=O)[C@H](CCc1ccccc1)N[C@@H](C)C(=O)N1CCC[C@H]1C(=O)O
inactive: [1] | [3] | [4] | [5]

OC[C@H]1O[C@H](O[C@]2(CCl)O[C@H](CCl)[C@@H](O)[C@@H]2O)[C@H](O)[C@@H](O)[C@H]1Cl
inactive: [1] | [3] | [4] | [5]

CC(=O)Nc1ccc(C(=O)O)cc1
inactive: [1] | [3] | [4] | [5]

CC(=O)Nc1ccc(CC(=O)O)cc1
inactive: [1] | [3] | [4] | [5]
